# Assay results as given in PubChem BioAssay (NCATS).
# Results filed as inconclusive are left out. Where a call stands in place of a potency, no number is given. Active and inactive are the calls of the source. Unless noted, calls come from the whole dose curve; as a rule, active = well fitted curve in the direction sought with a large enough effect; inconclusive = small, poorly fitted or top-dose-only effect, or another doubt; inactive = no such curve, though single readings can be large; an effect the other way counts as inactive or inconclusive.
# Legend:
# [1] = system: Zika virus NS2B-NS3 protease; assay: Primary screen GU AMC qHTS for Zika virus inhibitors (AID 1347154); note: nearly all actives have a fitted effect of over 70% in size
# Method in brief: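 Unlinked Zika NS2B hydrophilic domain–NS3 protease complex at 25 nM in 10 mM Tris-HCl pH 8.0, 0.01% Tween 20, with an AMC peptide substrate. Fluorescence change (340/450 nm) over 15 min at room temperature, normalized to controls, fitted to 4-parameter Hill.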
# [2] = Counterscreen qHTS for small molecule stabilizers of the endoplasmic reticulum resident proteome: GLuc-NoTag assay (AID 1508627);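 note: SH-SY5Y cells given compound then 100 nM thapsigargin to empty ER calcium; series mostly up to about 76 µM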
# Method in brief: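 SH-SY5Y cells stably expressing constitutively secreted GLuc without SERCaMP tag, exposed to compound for 19 hr, then to 100 nM thapsigargin for 4 hr at 37C. Medium luciferase was read by coelenterazine luminescence without lysis.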
# [3] = qHTS to identify inhibitors of the type 1 interferon - major histocompatibility complex class I in skeletal muscle: primary screen against the NCATS Mechanism Interrogation Plate v5.0 (MIPE) Libary (AID 1347411); note: nearly all actives have a fitted effect of over 65% in size
# Method in brief: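 Immortalized human myoblasts (C25cl48) with HiBit knocked into endogenous HLA-B*08:01 were stimulated with 4 ng/ml IFN-beta and given compounds in 11-point 1:3 titration from 46 uM. After 24 h at 37 C, lytic HiBiT luminescence was read.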
# [4] = Primary qHTS for inhibitors of nuclear receptor binding SET domain protein 2 (NSD2) in an isogenic RCH-ACV NSD2 p.E1099K mutant (9B) (AID 1645876); note: potency is the fitted concentration of half-maximal effect; nearly all actives have a fitted effect of over 70% in size
# [5] = Primary qHTS for inhibitors of nuclear receptor binding SET domain protein 2 (NSD2) in an RCH-ACV wild type WT cells (2C) (AID 1645877); note: potency is the fitted concentration of half-maximal effect; nearly all actives have a fitted effect of over 70% in size
# [6] = biological target: Glutathione peroxidase 1 (Homo sapiens) (UniProt P07203); assay: Primary qHTS Assay for Inhibitors of Recombinant Selenoprotein Glutathione Peroxidase 1 (GPX1) (AID 1845191); note: nearly all actives have a fitted effect of over 65% in size
# Method in brief: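 GR-coupled assay: compounds preincubated 30 min at room temperature with GPX1, then reaction started with CHP; final 10 nM GPX1, 1 mM GSH, 0.5 mM CHP, 0.5 mM NADPH, 100 nM GR, 0.01% BSA, pH 7.5 Tris buffer. NADPH fluorescence (340/450 nm) read at 0 and 15 min.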
# [7] = biological target: Phospholipid hydroperoxide glutathione peroxidase GPX4 (Homo sapiens) (UniProt P36969); assay: Primary qHTS Assay for Inhibitors of Recombinant Selenoprotein Glutathione Peroxidase 4 (GPX4) (AID 1845192); conditions: outcome: dose series up to 50 µM unless noted; note: series mostly up to about 50 µM; nearly all actives have a fitted effect of over 65% in size
# Method in brief: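 GR-coupled assay: recombinant GPX4 preincubated 30 min with compound at room temperature; final 200 nM GPX4, 1 mM GSH, 0.5 mM cumene hydroperoxide, 0.5 mM NADPH, 100 nM GR, 0.01% BSA, pH 7.5 Tris. NADPH fluorescence (340/450 nm) read at 0 and 15 min.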
# [8] = qHTS drug screen for cell cycle checkpoint inhibitors in PARPi-resistant BRCA-mutant ovarian cancer cell lines. (AID 1963452; calls by dose curve); conditions: PEO1/OlaR viability, CellTiter-Glo luminescence, 96 h, stronger effect = lower value
# Method in brief: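 PEO1, PEO4 and PEO1/OlaR ovarian cancer cells, 600 per well, exposed 96 h at 37C to a dilution series. Viability read by CellTiter-Glo luminescence, normalized to DMSO and empty wells; activity summarized as Z-AUC.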
# Sequence of Glutathione peroxidase 1 (Homo sapiens) (P07203 whole entry, looked up): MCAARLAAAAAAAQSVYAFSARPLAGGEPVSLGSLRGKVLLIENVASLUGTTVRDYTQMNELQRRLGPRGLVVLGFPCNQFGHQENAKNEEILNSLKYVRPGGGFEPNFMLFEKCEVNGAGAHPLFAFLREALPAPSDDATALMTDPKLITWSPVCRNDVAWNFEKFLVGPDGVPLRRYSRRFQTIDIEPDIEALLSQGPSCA
# Sequence of Phospholipid hydroperoxide glutathione peroxidase GPX4 (Homo sapiens) (P36969 whole entry, looked up): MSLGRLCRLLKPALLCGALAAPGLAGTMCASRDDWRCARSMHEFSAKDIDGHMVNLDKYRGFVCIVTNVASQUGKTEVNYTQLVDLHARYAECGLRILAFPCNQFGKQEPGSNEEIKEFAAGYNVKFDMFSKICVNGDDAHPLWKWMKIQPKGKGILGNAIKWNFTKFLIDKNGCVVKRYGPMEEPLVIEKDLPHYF
compound,measurement,setting,value
CC(C)N1CCN(c2ccc(C(=O)c3c(-c4ccc(O)cc4)sc4cc(O)ccc34)cc2)CC1,Potency,[1],inactive
same,Potency,[2],inactive
CSc1ccc([C@H]2CN3CCC[C@H]3c3ccccc32)cc1,Potency,[1],inactive
S=C(NCCCc1cnc[nH]1)NCCCN(Cc1ccc(Cl)c(Cl)c1)c1ccc(Br)cn1,Potency,[1],inactive
CCCCCCCCCCCCCCCCOCC(CO)OC(C)=O (centres undefined),"activity change, negative = inhibition",[1],15.1% [at 6.83 µM] (inactive)
COc1ccc(S(=O)(=O)N(CCO)c2ccccc2CN(C)C/C=C/c2ccc(Cl)cc2)cc1,Potency,[1],inactive
same,Potency,[3],inactive
same,Potency,[4],7.42 µM (active)
same,Potency,[5],8.33 µM (active)
same,Potency,[6],inactive
same,Potency,[7],inactive
same,Z-AUC,[8],-0.289 (inactive)
same,Z-AUC,[8]; measured here: PEO1 parental Z-AUC,-0.166
same,Z-AUC,[8]; measured here: PEO4 Z-AUC,0.482
